Inconclusive results are not listed. Entries that show only a call come without a potency. Active and inactive are the calls of the source. Calls come from the whole dose curve.

The assay in a line: qHTS assay for small molecule agonists of the antioxidant response element (ARE) signaling pathway - cell viability counter screen (AID 743203). Note: nearly all actives have a fitted effect of over 55% in size. Particulars: ARE-bla HepG2 viability, CellTiter-Glo luminescence, 16 h; series mostly up to 73.3 µM. The text has this:
National Center for Advancing Translational Sciences [NCATS]
NIH Chemical Genomics Center [NCGC]
U.S. Environmental Protection Agency [EPA]
National Institutes of Environmental Health Sciences [NIEHS]
National Toxicology Program [NTP]
U.S. Food and Drug Administration [FDA]
Oxidative stress has been implicated in the pathogenesis of a variety of diseases ranging from cancer to neurodegeneration. The antioxidant response element (ARE) signaling pathway plays an important role in the amelioration of oxidative stress. The CellSensor ARE-bla HepG2 cell line (Invitrogen) can be used for analyzing the Nrf2/antioxidant response signaling pathway. Nrf2 (NF-E2-related factor 2) and Nrf1 are transcription factors that bind to AREs and activate these genes. The CellSensor ARE-bla Hep G2 cell line contains a beta-lactamase reporter gene under control of the Antioxidant Response Element (ARE) stably integrated into HepG2 cells. The activation of the report gene under culture conditions can be detected by fluorescence intensity. This cell line has been used to screen the Tox21 10K compound library to identify agonists that induce oxidative stress. The cytotoxicity of the Tox21 compound library against the ARE-bla cell line was tested in parallel by measuring the cell viability using CellTiter-Glo assay (Promega, Madison, WI) in the same wells.
Tox21 Assay Protocol Summary:
ARE-bla HepG2 cells were dispensed at 2,000 cells/5 ul/well in 1536-well white wall/solid bottom plates using a Multidrop Combi (ThermoFisher Scientific, Waltham, MA) dispenser. After the assay plates were incubated at 37C/5% CO2 for 5 hrs, 23 nL of compounds dissolved in DMSO, positive controls or DMSO only was transferred to the assay plate by a pintool work station (Kalypsys, San Diego, CA). The plates were incubated at 37C/5% CO2 for 16 hrs, followed by addition of 4 ul/well of CellTiter-Glo reagent into the assay plates using a Flying Reagent Dispenser (Aurora Discovery, San Diego, CA). After 30 min incubation at room temperature, the luminescence intensity in the assay plates was measured using a ViewLux (PerkinElmer, Shelton, CT) plate reader.
On the technique in general: Quantitative high-throughput screening tests each substance at several concentrations.
For the molecule `Nc1ccc(NC(=O)c2ccc(N)cc2)cc1`, the Potency result was “inactive”.
With `CCN(CC)c1cccc(O)c1`, the Potency entry was “inactive”.
In the case of `C=CC(=O)NC(C)C` it was “inactive”.
In the case of `Cc1oc(=O)oc1COC(=O)[C@@H]1N2C(=O)[C@@H](NC(=O)[C@H](N)c3ccccc3)[C@H]2SC1(C)C` it was “inactive”.
Regarding `CCCOC(=O)c1c(Cl)c(Cl)c(Cl)c(Cl)c1C(=O)OCCC`, the Potency result was “inactive”.
The same measure for `Nc1ccn([C@H]2CS[C@@H](CO)O2)c(=O)n1`: “inactive”; for `CC/C=C\C/C=C\C/C=C\CCCCCCCC(=O)OCC`: “inactive”; for `O=C(c1ccccc1)c1ccc(O)cc1`: “inactive”.
The same measure for `CCCCCCCCCCCCCCN(C)C`: “inactive”.
Consider `CC(C)N(C)C`, for which the Potency entry was “inactive”.
The same measure for `c1ccc(CNc2ncnc3c2ncn3C2CCCCO2)cc1` (stereo not given): “inactive”; for `COc1cc(OC)c2ccc(=O)oc2c1`: “inactive”; for `Nc1nc(-c2ccc([N+](=O)[O-])cc2)cs1`: “inactive”.
Turning to `CCCCC(CC)COS(=O)(=O)O` (stereo not given), the Potency result was “inactive”.
In the case of `OCC(CO)n1cnc(-c2ccc(F)cc2)c1-c1ccnc(Oc2ccccc2)n1` it was “inactive”; in that of `CC1C(C)(C)C2=C(C(=O)CCC2)C1(C)C` (stereo not given), “inactive”; in that of `CC(C(=O)O)c1ccc(C(=O)c2cccs2)cc1` (stereo not given), “inactive”.
The same measure for `O=C1NC(=O)c2cccc3cccc1c23`: “inactive”.
In the case of `Cc1cc(CCC(=O)OCCOCCOCCOC(=O)CCc2cc(C)c(O)c(C(C)(C)C)c2)cc(C(C)(C)C)c1O` it was “inactive”.
As to `O=C(O)c1cc(Cl)cc(Cl)c1O`, the Potency result is “inactive”.
In the case of `C=C(C)c1ccccc1` it was “inactive”; in that of `Cc1ccc(NC(=O)N(C)C)cc1NC(=O)N(C)C`, “inactive”.
The same measure for `CC(=O)OCC(=O)[C@@]1(OC(C)=O)[C@@H](C)C[C@H]2[C@@H]3C[C@H](F)C4=CC(=O)C=C[C@]4(C)[C@@]3(F)[C@@H](O)C[C@@]21C`: “inactive”.
The same measure for `CC(C)c1ccc(C#N)cc1`: “inactive”; for `Cc1c[nH]c2ccccc12`: “inactive”.
With `O=S(=O)(O)CO`, the Potency result was “inactive”.
In the case of `CCOC(=O)c1ccc(NC(=O)CN2CCCCC2)cc1` it was “inactive”.
On to `O=C(O)c1ccc(O)cc1O`, for which the Potency result was “inactive”.
Regarding `COC(OC)OC`, the Potency result was “inactive”.
As to `CC(O)Cn1cnc2c1c(=O)n(C)c(=O)n2C` (stereo not given), the Potency result is “inactive”.
In the case of `C1=CCC2CC=CC2C1` (stereo not given) it was “inactive”.
The same measure for `CC(C)N=C=NC(C)C`: “inactive”.
The same measure for `C/C(C=O)=C\c1ccccc1`: “inactive”.
For `CSSc1ccoc1C`, the Potency result is “inactive”.
For the molecule `c1ccc2sc(SSc3nc4ccccc4s3)nc2c1`, the Potency result is “inactive”.
Regarding `CC(C)(C)CCCCCCOC(=O)c1ccccc1C(=O)OCCCCCCC(C)(C)C`, the Potency entry was “inactive”.
On to `CCCCCCCCCCCSCC(=O)O`, for which the Potency result is “inactive”.
The same measure for `COc1ccc2nc(S(=O)Cc3ncc(C)c(OC)c3C)[nH]c2c1` (stereo not given): “inactive”; for `Cc1ccccc1S(N)(=O)=O`: “inactive”.
In the case of `Cc1cc([N+](=O)[O-])ccc1N` it was “inactive”.

Source of the values: PubChem BioAssay (Tox21).
